Test results taken from PubChem BioAssay AID1159580 (chemical genetic matrix, 2015).
About 2,000 (36%) of roughly 5,500 compounds were called active. About 18% were inconclusive and are not listed. Cut-off read from the data, not from the text of the source: active = normalized growth mostly below about 0.91 (no sharp cut-off); inconclusive = no clear call, values can overlap the other calls; inactive = mostly above about 0.92. This is one part of the list.

Experiment: chemical genetic growth profiling, strain panel (AID 1159580);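 note: tested at 20 µM; growth read once vehicle control cultures reached saturation at 30 °C; 1 = growth at the plate median or of vehicle wells; lower values mean less growth of the strain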
Settings: growth OD

Measured: normalized growth

N=C(N)N
inactive: S. cerevisiae deletion strains, locus YJR075W, strain HOC1, stronger effect = lower value 0.988 | S. cerevisiae deletion strains, locus YKL009W, strain mrt4, stronger effect = lower value 0.997 | S. cerevisiae deletion strains, locus YKL068W, stronger effect = lower value 0.982 | S. cerevisiae deletion strains, locus YKL085W, strain MDH1 (second series), stronger effect = lower value 0.97 | S. cerevisiae deletion strains, locus YKL085W, strain MDH1, stronger effect = lower value 0.97 | S. cerevisiae deletion strains, locus YKL160W, strain elf1, stronger effect = lower value 1 | S. cerevisiae deletion strains, locus YKL190W, strain CNB1, stronger effect = lower value 0.993 | S. cerevisiae deletion strains, locus YKR001C, strain vps1, stronger effect = lower value 0.996 | S. cerevisiae deletion strains, locus YKR026C, strain gcn3, stronger effect = lower value 0.999 | S. cerevisiae deletion strains, locus YKR091W, strain srl3, stronger effect = lower value 1 | S. cerevisiae deletion strains, locus YLL001W, strain dnm1, stronger effect = lower value 0.993 | S. cerevisiae deletion strains, locus YLL026W, stronger effect = lower value 0.994 | S. cerevisiae deletion strains, locus YLL041C, strain sdh2, stronger effect = lower value 1 | S. cerevisiae deletion strains, locus YLR027C, strain aat2, stronger effect = lower value 1.01 | S. cerevisiae deletion strains, locus YLR039C, strain RIC1, stronger effect = lower value 1.01 | S. cerevisiae deletion strains, locus YLR058C, strain SHM2, stronger effect = lower value 0.999 | S. cerevisiae deletion strains, locus YLR102C, strain apc9, stronger effect = lower value 0.986 | S. cerevisiae deletion strains, locus YLR113W, strain HOG1, stronger effect = lower value 0.996 | S. cerevisiae deletion strains, locus YLR221C, strain rsa3, stronger effect = lower value 0.982 | S. cerevisiae deletion strains, locus YLR258W, strain gsy2, stronger effect = lower value 0.996 | S. cerevisiae deletion strains, locus YLR262C, strain YPT6 (second series), stronger effect = lower value 0.991 | S. cerevisiae deletion strains, locus YLR262C, strain YPT6, stronger effect = lower value 1.01 | S. cerevisiae deletion strains, locus YLR268W, strain sec22, stronger effect = lower value 0.937 | S. cerevisiae deletion strains, locus YLR320W, strain mms22, stronger effect = lower value 0.983 | S. cerevisiae deletion strains, locus YLR330W, strain CHS5, stronger effect = lower value 0.991 | S. cerevisiae deletion strains, locus YLR342W, strain FKS1 (second series), stronger effect = lower value 1.13 | S. cerevisiae deletion strains, locus YLR342W, strain FKS1, stronger effect = lower value 0.993 | S. cerevisiae deletion strains, locus YLR357W, strain rsc2, stronger effect = lower value 0.977 | S. cerevisiae deletion strains, locus YLR370C, strain arc18, stronger effect = lower value 1.01 | S. cerevisiae deletion strains, locus YLR371W, strain rom2, stronger effect = lower value 0.961 | S. cerevisiae deletion strains, locus YLR384C, strain iki3, stronger effect = lower value 0.985 | S. cerevisiae deletion strains, locus YLR418C, strain cdc73, stronger effect = lower value 1.02 | S. cerevisiae deletion strains, locus YML016C, strain PPZ1, stronger effect = lower value 1 | S. cerevisiae deletion strains, locus YML032C, strain rad52, stronger effect = lower value 0.96 | S. cerevisiae deletion strains, locus YML120C, strain ndi1, stronger effect = lower value 1.02 | S. cerevisiae deletion strains, locus YML124C, strain tub3, stronger effect = lower value 0.991 | S. cerevisiae deletion strains, locus YMR058W, strain fet3, stronger effect = lower value 1 | S. cerevisiae deletion strains, locus YMR078C, strain ctf18, stronger effect = lower value 0.967 | S. cerevisiae deletion strains, locus YMR125W, strain sto1, stronger effect = lower value 0.996 | S. cerevisiae deletion strains, locus YMR129W, stronger effect = lower value 0.992 | S. cerevisiae deletion strains, locus YMR205C, strain PFK2, stronger effect = lower value 1.01 | S. cerevisiae deletion strains, locus YMR223W, strain ubp8, stronger effect = lower value 1.02 | S. cerevisiae deletion strains, locus YMR231W, strain pep5, stronger effect = lower value 0.994 | S. cerevisiae deletion strains, locus YMR263W, strain SAP30, stronger effect = lower value 0.992 | S. cerevisiae deletion strains, locus YMR307W, strain GAS1, stronger effect = lower value 1.14 | S. cerevisiae deletion strains, locus YNL067W, strain RPL9B, stronger effect = lower value 0.987 | S. cerevisiae deletion strains, locus YNL071W, strain lat1, stronger effect = lower value 1.01 | S. cerevisiae deletion strains, locus YNL128W, strain TEP1, stronger effect = lower value 0.995 | S. cerevisiae deletion strains, locus YNL153C, strain GIM3, stronger effect = lower value 1 | S. cerevisiae deletion strains, locus YNL183C, strain NPR1, stronger effect = lower value 0.949 | S. cerevisiae deletion strains, locus YNL209W, strain ssb2, stronger effect = lower value 1.02 | S. cerevisiae deletion strains, locus YNL233W, strain BNI4, stronger effect = lower value 0.994 | S. cerevisiae deletion strains, locus YNL248C, strain rpa49, stronger effect = lower value 0.92 | S. cerevisiae deletion strains, locus YNL250W, strain rad50, stronger effect = lower value 0.99 | S. cerevisiae deletion strains, locus YNL271C, strain bni1, stronger effect = lower value 0.993 | S. cerevisiae deletion strains, locus YNL298W, strain CLA4, stronger effect = lower value 0.999 | S. cerevisiae deletion strains, locus YNL307C, strain MCK1, stronger effect = lower value 0.991 | S. cerevisiae deletion strains, locus YNL322C, strain KRE1 (second series), stronger effect = lower value 0.997 | S. cerevisiae deletion strains, locus YNL322C, strain KRE1, stronger effect = lower value 0.993 | S. cerevisiae deletion strains, locus YNR049C, strain mso1, stronger effect = lower value 0.991 | S. cerevisiae deletion strains, locus YNR052C, strain pop2, stronger effect = lower value 0.971 | S. cerevisiae deletion strains, locus YOL006C, strain TOP1, stronger effect = lower value 0.979 | S. cerevisiae deletion strains, locus YOL012C, strain htz1 0.806 | S. cerevisiae deletion strains, locus YOL147C, strain pex11, stronger effect = lower value 0.976 | S. cerevisiae deletion strains, locus YOR001W, strain rrp6, stronger effect = lower value 0.949 | S. cerevisiae deletion strains, locus YOR061W, strain CKA2, stronger effect = lower value 0.991 | S. cerevisiae deletion strains, locus YOR069W, strain VPS5, stronger effect = lower value 0.999 | S. cerevisiae deletion strains, locus YOR070C, strain gyp1, stronger effect = lower value 0.979 | S. cerevisiae deletion strains, locus YOR080W, strain dia2, stronger effect = lower value 0.979 | S. cerevisiae deletion strains, locus YOR083W, strain WHI5, stronger effect = lower value 1.01 | S. cerevisiae deletion strains, locus YOR106W, strain vam3, stronger effect = lower value 1.01 | S. cerevisiae deletion strains, locus YOR136W, strain idh2, stronger effect = lower value 0.986 | S. cerevisiae deletion strains, locus YOR144C, strain elg1, stronger effect = lower value 0.977 | S. cerevisiae deletion strains, locus YOR184W, strain ser1, stronger effect = lower value 0.974 | S. cerevisiae deletion strains, locus YOR231W, strain MKK1, stronger effect = lower value 1.02 | S. cerevisiae deletion strains, locus YOR265W, strain rbl2, stronger effect = lower value 0.998 | S. cerevisiae deletion strains, locus YOR270C, strain vph1, stronger effect = lower value 0.969 | S. cerevisiae deletion strains, locus YOR290C, strain snf2, stronger effect = lower value 0.975 | S. cerevisiae deletion strains, locus YOR316C, strain cot1, stronger effect = lower value 0.965 | S. cerevisiae deletion strains, locus YPL051W, strain arl3, stronger effect = lower value 0.983 | S. cerevisiae deletion strains, locus YPL055C, strain LGE1, stronger effect = lower value 1.01 | S. cerevisiae deletion strains, locus YPL078C, strain atp4, stronger effect = lower value 1.01 | S. cerevisiae deletion strains, locus YPL106C, strain sse1, stronger effect = lower value 1.01 | S. cerevisiae deletion strains, locus YPL240C, strain hsp82, stronger effect = lower value 0.999 | S. cerevisiae deletion strains, locus YPL241C, strain CIN2, stronger effect = lower value 0.998 | S. cerevisiae deletion strains, locus YPL256C, strain CLN2, stronger effect = lower value 1.07 | S. cerevisiae deletion strains, locus YPR119W, strain clb2, stronger effect = lower value 0.974 | S. cerevisiae deletion strains, locus YPR141C, strain kar3, stronger effect = lower value 0.982 | S. cerevisiae deletion strains, locus YPR163C, strain tif3, stronger effect = lower value 0.976 | S. cerevisiae deletion strains, locus YPR167C, strain met16, stronger effect = lower value 0.971 | S. cerevisiae deletion strains, strain wtn01, stronger effect = lower value 0.981 | S. cerevisiae strains, strain wild type, stronger effect = lower value 1
